Compound activity from PubChem BioAssay.
Rows were chosen to be rich in hits. Some 3.6% of all compounds tested hit in one or more screens of this group.
D1 agonist: agonists of human D1 dopamine receptor; P21728; HEK293 T-REx D1 cells, calcium flux, agonist mode; activation, % at 2 µM; actives 1% (n = 360,000); AID 504660; further: 0% is about no effect
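Agonism was scored from calcium flux recorded over 180 s (1 read/s) after pintool compound addition, following a 10-cycle baseline. Cells were inducible force-coupled HEK293 TREx D1, plated overnight at 30 C and loaded with no-wash calcium dye.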
TRHR PAM: TRH receptor (human) allosteric enhancement; P34981; TRHR cells, fluo-8 calcium fluorescence, EC20 TRH enhancement; actives 0.66% (n = 360,000); AID 493056; enhancement, % at 2 µM; in the data active means enhancement above about 30%; further: 0% is about no effect
Target sequence (P34981 whole entry, looked up): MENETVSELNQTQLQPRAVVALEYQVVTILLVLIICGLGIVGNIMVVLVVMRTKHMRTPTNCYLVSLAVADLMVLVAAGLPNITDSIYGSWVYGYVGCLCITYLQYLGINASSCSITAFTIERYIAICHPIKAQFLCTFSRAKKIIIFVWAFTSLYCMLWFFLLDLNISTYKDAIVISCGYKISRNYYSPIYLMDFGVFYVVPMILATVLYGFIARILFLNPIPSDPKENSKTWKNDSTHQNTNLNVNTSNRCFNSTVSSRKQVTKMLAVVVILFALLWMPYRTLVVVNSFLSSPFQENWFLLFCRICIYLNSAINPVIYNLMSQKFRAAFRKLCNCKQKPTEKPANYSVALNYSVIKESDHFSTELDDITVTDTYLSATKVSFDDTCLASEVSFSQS
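TRHR-expressing cells loaded with fluo-8 calcium dye were read kinetically (ex 480/em 530) during compound addition, then stimulated with an EC20 of TRH (10 nM final). Enhancement of the Gq-mediated intracellular calcium response was scored.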
D1 antagonist: human D1 dopamine receptor antagonism. P21728. activity change, negative = inhibition, % at 10 µM. actives 3.2% (n = 360,000). HEK293 TREx D1 cells, calcium flux, dopamine EC80; hits give low values; in the data active means activity change below about -30%; further: on the % scale 0 is the no-effect control and ±100 the full control effect
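Using tetracycline-induced force-coupled D1 Hek293 cells and a calcium dye, signals were followed for 180 s after compound, then for 180 s after EC80 dopamine, to detect inhibitors.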
TRHR agonist: agonists of human TRH receptor | activation, % at 2 µM | actives 0.18% (n = 360,000) | AID 493084 | TRHR cells, calcium flux fluo-8, FDSS agonist mode | P34981; further: 0% is about no effect
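Read-out: compound-evoked intracellular calcium rise in TRHR cells, fluo-8 dye, kinetic FDSS fluorescence at 1 s/cycle following a 10-cycle baseline. Cells cultured overnight before dye loading (30 min–1.5 h, RT).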
D1 potentiator: potentiators of human D1 dopamine receptor; P21728; actives 0.036% (n = 360,000); HEK293 TREx D1 cells, calcium flux, dopamine EC20 potentiation; potentiation, % at 10 µM; in the data active means potentiation above about 30%; further: 0% is about no effect
LDHA block: inhibitors of human lactate dehydrogenase A; P00338; purified LDHA, NADH/diaphorase-resazurin fluorescence; hits give low values; activity change, % (values are at about 110 or 230 µM); actives 0.15% (n = 480,000); in the data active means activity change below about -30%;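 further: plate controls were DMSO wells for no effect and wells without enzyme for full effect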
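Remaining NADH was detected by diaphorase (0.133 mg/mL) converting 37 µM resazurin to fluorescent resorufin, read at 0 and 20 minutes. The preceding 5-minute room-temperature reaction used 2 nM LDHA, 0.2 mM sodium pyruvate and 0.06 mM NADH at pH 7.4.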
* = called active by the depositor; . = not tested or not shown; ! = not confirmed by another sample. Unless noted, no stated cut-off is given here; in the data, active means activation above about 30%; inactive means the rest.

SMILES	D1 agonist	TRHR PAM	D1 antagonist	TRHR agonist	D1 potentiator	LDHA block
COc1ccc(NS(=O)(=O)c2cc(N/C(=N\S(=O)(=O)c3ccccc3)c3ccc(F)cc3)ccc2Cl)cc1	8	-1	-38*	1	0	-18
CC(C)CC(=O)Nc1nnc(S(=O)(=O)N2CCc3ccccc32)s1	0	7	-46*!	0	-3	-7
CC(C)c1ccc(CNCc2ccccc2)cc1	50*	-2	-7	1	-3	-15
Cc1cccc(-c2nnc(-c3cccc(NC(=O)Cc4cccs4)c3)o2)c1	4	-6	-40*	0	1	-3
CC(NCCC1(Cc2ccccc2Cl)CCOC(C)(C)C1)c1cccs1 (stereo not drawn)	47*	5	10	-1	8	-5
CN(C)CC/C=C1/c2ccccc2COc2ccccc21	9	-3	-74*	1	-4	.
Cc1nc2sc(C(c3ccco3)N3CC(C)OC(C)C3)c(O)n2n1 (stereo not drawn)	0	31*	4	0	7	-2
CCc1cccc(OCc2ccc(C(N)=O)cc2)c1	.	.	.	.	.	1
Cc1cccc(NS(=O)(=O)c2ccc3[nH]c4c(c3c2)CCCCCC4)c1	1	-2	-87*	0	-6	-10
CCC(Sc1nc2nccnc2c(=O)n1Cc1ccccc1Cl)C(=O)Nc1cccc(OC)c1 (stereo not drawn)	.	.	.	.	.	16
COc1cccc(Nc2nc3cc(C)ccc3nc2NS(=O)(=O)c2ccc(Cl)cc2)c1	58*	-1	-50*	6	-4	-4
COc1ccc(-c2nn3c(=O)c(NC(=O)c4cccc(C)c4)cnc3o2)cc1	.	.	.	.	.	-2
CCn1c(SCC(=O)c2cc(C)ccc2C)nc2cc(S(=O)(=O)N3CCOCC3)ccc21	4	-6	16	0	2	3
CC(C)NS(=O)(=O)c1ccc(NC(=O)C2c3ccccc3Oc3ccccc32)cc1	.	.	.	.	.	2
Cc1nc2ccccc2n1CCCOc1ccccc1	8	-5	-16	0	-16	-5
COc1cc(NC(=O)Cc2c(C(=O)O)n(C)c3ccccc23)cc(OC)c1OC	1	-5	-106*	0	-10	3
COC(=O)C1=CN(Cc2ccc(F)cc2)C=C(C(=O)OC)C1c1ccc(O)cc1	.	.	.	.	.	3
Cc1ccccc1-n1cnnc1SCCC(=O)Nc1cccc(S(=O)(=O)N2CCCC2)c1	.	.	.	.	.	-6
c1ccc(-c2ccnc3ncnn23)nc1	2	8	-4	1	2	2
CC1CCN(S(=O)(=O)c2ccc(NC(=O)CN3CCN(C)CC3)cc2)CC1	0	-2	4	1	2	-41*
COc1cc(CNC(C)(C)CO)ccc1OCC(=O)NC(C)(C)C	0	0	15	0	-5	-2
CC(C)Sc1nc2c(c(=O)[nH]c(=O)n2C)n1Cc1ccc(Cl)cc1	3	6	31	-1	12	-1
COCCNC(=O)C1CCC(=O)N1S(=O)(=O)c1ccc(C)cc1 (stereo not drawn)	1	-3	-2	1	-2	-13
COc1ccc(NC(=S)NNC(=O)COc2ccc(Cl)cc2Cl)cc1	44*	-2	-4	1	-4	-8
CCC(=O)NC(c1ccc(Br)o1)c1cc(Cl)c2cccnc2c1O (stereo not drawn)	89*	4	15	30*	4	8
SMILES	D1 agonist	TRHR PAM	D1 antagonist	TRHR agonist	D1 potentiator	LDHA block
CC1CCCC(NC(=O)CSc2ccc(F)cc2)C1C (stereo not drawn)	2	0	-6	-1	10	-4
COn1c(-c2ccccc2)nc2ccc(Cl)cc21	3	4	-65*	0	-7	-3
CN(C)c1ccc(C(=O)NNC(=O)c2ccc(Cl)cc2)cc1	1	3	5	-1	-3	-48*
COc1ccc(C(=O)COc2cccc(C#N)c2)cc1OC	.	.	.	.	.	-9
CCc1ccc(/C(C)=N/NC(=O)CNC(=O)/C=C/c2ccccc2OC)cc1	1	20	8	-2	0	-10
COC(=O)CNc1c(-c2ccccc2)nc2ccc(Br)cn12	0	38*	10	-2	2	3
